For 95 compounds, inhibition results are on record in PubChem BioAssay AID1626 (SRMLSC, 2009).

Out of some 220,000 compounds screened, about 2,000 (0.91%) were called active. Roughly 2% stayed inconclusive and do not appear here. These entries were drawn from the full list. Results with a measured potency or affinity are listed apart. Values without a mark were called inactive. No stated cut-off is given here; in the data, inconclusive means inhibition above about 80% without an active follow-up result; inactive means below that; test concentration not stated here.

A short description of the test: M. tuberculosis H37Rv growth inhibitors, H37Rv strain (AID 1626).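 Further: bacteria incubated seven days before Alamar blue readout; 0% = bacteria only wells and 100% = bacteria with antibiotic wells.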 Conditions: stronger effect = higher value, concentration not given here.
The inhibition is the drop in the measured response relative to a control, in per cent. On to `CCOc1ccc(NC(=O)Nc2cccnc2)cc1`, for which the inhibition is 16.1%.

In the case of `O=C(O)CSc1ncnc2c1oc1ccccc12`, the inhibition is -5.38%.

Take `NC(=O)CSc1ncnc2c1oc1ccccc12`: the inhibition is 7.24%.

`COc1ccc(Cc2nnc(NC(=O)c3cccc([N+](=O)[O-])c3)s2)cc1`: the inhibition is 1.81%.

On to `CCCCNC(=O)c1ccc(Cn2c(=S)[nH]c3c([nH]c4ccc(OC)cc43)c2=O)cc1`, for which the inhibition is -1.23%.

In the case of `O=c1[nH]c(CN2CCOCC2)nc2ccccc12`, the inhibition was -6.66%.

For `N#Cc1ccc(COC(=O)c2ccc3c(=O)[nH]c(CN4CCOCC4)nc3c2)cc1`, the inhibition is -4.45%.

As for `O=C(c1ccc2c(c1)OCO2)C1CCCN(C(=O)c2cnn(Cc3ccccc3)c2)C1` (stereo not given), the inhibition is 5.07%.

Turning to `CS(=O)(=O)N1CCN(c2ccccc2NC(=O)c2ccc(-c3ccc(Cl)cc3Cl)o2)CC1`, the inhibition was -2.89%.

For `Cc1ccccc1NC(=O)c1ccc(-c2ccc(Cl)cc2Cl)o1`, the inhibition is 66.1%.

For the compound `Cc1c(NC(=O)c2cc3c(s2)-c2ccccc2OC3)cccc1[N+](=O)[O-]`, the inhibition is 1.27%.

As to `O=C(O)c1cc2c(s1)-c1ccccc1OC2`, the inhibition is -9.86%.

For `Cc1cccc(-c2c3c(=O)n(C)c(=O)n(C)c3cn2CCO)c1`, the inhibition is 0.58%.

In the case of `CCOC(=O)/C(C#N)=C1/C=C(C)NC(c2ccccc2O)=N1`, the inhibition is -1.53%.

Take `C=CCNC(=O)COC(=O)CCC(=O)c1cccs1`: the inhibition was -6.43%.

In the case of `CCC1=C(OC(=O)N(CC)CC)N2C(=O)OC(=NCc3ccccc3)[C@]2(C)[C@H]2C1=CC[C@H]1C(=O)N(CC(=O)OC)C(=O)[C@H]12`, the inhibition was 6.67%.

As for `COc1ccccc1-c1nc(C#N)c(N2CCN(c3ccccc3)CC2)o1`, the inhibition is 0.35%.

Regarding `O=C(NCCN1CCN(c2cccc(Cl)c2)CC1)c1ccc(CSc2nc3ccncc3[nH]2)cc1`, the inhibition was 12.1%.

Regarding `COc1ccc(Cl)cc1N(CC(=O)N/N=C/c1ccc(OC(C)C)cc1)S(=O)(=O)c1ccc(C)c([N+](=O)[O-])c1`, the inhibition was 2.6%.

Regarding `NC(=O)NC(=O)COC(=O)c1sc2ccccc2c1Cl`, the inhibition was -8.02%.

For the compound `CC1CCCC(NC(=O)COC(=O)COc2ccccc2Cl)C1C` (stereo not given), the inhibition was -6.56%.

Turning to `CC1CCCC(NC(=O)COC(=O)Cc2ccccc2)C1C` (stereo not given), the inhibition is -10.6%.

With `NC(=O)COC(=O)c1sc2ccccc2c1Cl`, the inhibition is 59.5%.

In the case of `O=C(NCc1ccccc1F)Nc1ccc([N+](=O)[O-])cc1`, the inhibition is -8.88%.

For `COC(=O)c1c(NC(=O)CC2SC(N)=NC2=O)sc2c1CCC(C)C2` (stereo not given), the inhibition is 10.2%.

In the case of `COC(=O)c1c(NC(=O)CC2SC(N)=NC2=O)sc2c1CCCC2` (stereo not given), the inhibition is 0.3%.

As for `Nc1nc(CN2CCN(c3ccccc3F)CC2)nc(Nc2ccc3c(c2)OCCO3)n1`, the inhibition was 12.1%.

With `CCCOc1ccc(-c2nnn(CC(=O)OCC)n2)cc1`, the inhibition is 79.1%.

On to `CC(C)COc1ccc(-c2nnn(CC(=O)N3CCCC3)n2)cc1`, for which the inhibition was 2.29%.

As for `COCCNC(=O)C(c1ccc(C)o1)N(C(=O)Cn1nnc2ccccc21)c1ccccc1` (stereo not given), the inhibition is 4.15%.

As to `COc1ccc(N2CCN(C(=O)c3ccc4c(c3)[nH]c(=S)n3c5ccccc5nc43)CC2)cc1`, the inhibition was -4.09%.

For `O=C(c1ccc2c(c1)[nH]c(=S)n1c3ccccc3nc21)N1CCN(c2ncccn2)CC1`, the inhibition was -5.02%.

As for `Cc1csc2nc(CNS(=O)(=O)c3ccc4c(c3)CCCC4)cn12`, the inhibition is -3.26%.

Regarding `Cc1cnc(C(=O)Nc2ccc(C(C)C)cc2)cn1`, the inhibition is 13.7%.

As for `CC(C)(C)c1ccc(Oc2ccc(NC(=O)C3CC=CCC3C(=O)O)cc2)cc1` (stereo not given), the inhibition was 3.77%.

Take `CCc1ccc(NC(=O)C2CC=CCC2C(=O)O)cc1` (stereo not given): the inhibition is -2.56%.

`Cc1cnc(C(=O)Nc2ccc(F)cc2)cn1`: the inhibition was -5.16%.

Turning to `O=S(=O)(NC1CCCCCCC1)c1cccs1`, the inhibition was 2.84%.

For the compound `CC/C=C\[C@H](O)[C@H](O)C1=C(C)C(=O)[C@]2(O1)C(=O)N[C@@](OC)(C(=O)c1ccccc1)C2O` (stereo not given in full), the inhibition was -6.03%.

For `CCOC(=O)C(/C(C)=N/NC(=O)C1CC1c1ccccc1)C(C)C` (stereo not given), the inhibition is 2.71%.

Regarding `CCCCc1nc2sc3c(SCC(=O)NCc4ccco4)ncnc3c2c2c1CCC2`, the inhibition is -4.26%.

Consider `CCCCc1nc2sc3c(=O)n(N)cnc3c2c2c1CCC2`, for which the inhibition was -0.89%.

Turning to `COCCCNC(=O)c1c(NC(=O)C2COc3ccccc3O2)sc2c1CCCC2` (stereo not given), the inhibition is -1.45%.

Regarding `COc1ccc(OC)c(S(=O)(=O)N2Cc3ccccc3CC2C(=O)O)c1` (stereo not given), the inhibition was -11.6%.

As for `CC(=O)Nc1ccc(NC(=O)CCCCCN2C(=O)c3ccccc3C2=O)cc1`, the inhibition is 1.79%.

Regarding `CCN1/C(=C\C=C2\C(=O)N(C)C(=S)N2C)Sc2ccccc21`, the inhibition was 16%.

On to `CCN1/C(=C2\SC(=S)N(Cc3ccccc3)C2=O)Sc2ccccc21`, for which the inhibition was 5.93%.

For the compound `CC(=O)Nc1ccc2c(c1)nc1n2CCN(C(C)c2ccccc2)C1` (stereo not given), the inhibition is 5.76%.

`O=C(c1ccc(F)cc1)N1CCCCC(S(=O)(=O)c2ccccc2)C1=O` (stereo not given): the inhibition is 6.14%.

As for `N#CCSc1nc2ccccc2c(=O)n1CCCC(=O)NCC1CCCO1` (stereo not given), the inhibition is -1.98%.

On to `Cc1ccc(C(=O)OCC(=O)c2ccc[nH]2)s1`, for which the inhibition is 7.67%.

With `O=C(COC(=O)c1ccc[nH]c1=O)c1ccc(Cl)s1`, the inhibition is -0.06%.

Turning to `O=C1NC(O)(c2ccccc2)Oc2ccccc21` (stereo not given), the inhibition is -6.9%.

For `Cc1[nH][nH]c(=O)c1C(c1ccc(-c2ccc(Cl)c(Cl)c2)o1)c1c(C)[nH][nH]c1=O`, the inhibition is 60.8%.

Consider `Cc1[nH][nH]c(=O)c1C(c1ccc(-c2ccc(F)cc2)o1)c1c(C)[nH][nH]c1=O`, for which the inhibition is 4.51%.

As to `O=C(CN1CCC(N2CCCCC2)CC1)N1CCOCC1`, the inhibition was 5.06%.

For the compound `CCOC(=O)N1CCN(C(c2ccc(C(C)C)cc2)c2sc3nc(C)nn3c2O)CC1` (stereo not given), the inhibition is 0.52%.

Regarding `COc1ccc(Cl)cc1S(=O)(=O)NCc1cccnc1`, the inhibition was -12%.

For the compound `O=S(=O)(Nc1ccc(-c2nnc(SCc3ccc(Cl)cc3)o2)cc1)c1ccccc1`, the inhibition is 5.83%.

As to `O=c1cc(CSc2nnc(COc3ccccc3)n2-c2ccccc2)c2ccccc2[nH]1`, the inhibition is 3.7%.

Turning to `Cc1cccc(OCc2nnc(SCc3cc(=O)[nH]c4ccccc34)n2-c2ccccc2)c1`, the inhibition was 4.6%.

On to `COc1ccc(-c2cc(C(=O)Nc3cc(OC)c(OC)c(OC)c3)no2)cc1OC`, for which the inhibition is -1.57%.

On to `COCCNC(=O)c1cc(-c2ccc(OC)c(OC)c2)on1`, for which the inhibition was 6.55%.

For the compound `CCOC(=O)c1ccc(NC(=O)CSc2nc3c(c(=O)n2CC)SC(C)C3)cc1` (stereo not given), the inhibition is 7.17%.

For `CCCSc1cc(NCCOC(C)=O)c([N+](=O)[O-])c2nonc12`, the inhibition was 2.64%.

As for `CCCSc1cc(NCCOC(=O)CCC)c([N+](=O)[O-])c2nonc12`, the inhibition is 56.8%.

With `CC(=O)OCCNc1cc(SC(C)C)c2nonc2c1[N+](=O)[O-]`, the inhibition was 1.55%.

Consider `CC(C)CCSc1cc(NCCO)c([N+](=O)[O-])c2nonc12`, for which the inhibition was -2.23%.

Regarding `COC(=O)c1cc2ccsc2n1CC(=O)Nc1cc(C)cc(C)c1`, the inhibition was -0.8%.

On to `Cc1cc(NCCOCCO)n2ncc(-c3ccc(Cl)cc3)c2n1`, for which the inhibition is 8.65%.

As to `Cc1cc(NCCCN2CCOCC2)n2ncc(-c3ccc(Cl)cc3)c2n1`, the inhibition is 4.89%.

For `CC(C)Nc1cc(C(C)(C)C)nc2c(-c3ccccc3)cnn12`, the inhibition is -1.54%.

For `CC(C)(C)c1cc(C(F)(F)F)n2ncc(-c3ccccc3)c2n1`, the inhibition was 3.89%.

Consider `CCCc1cc(=O)oc2c(C)c(OCC(=O)c3ccc(N4CCCC4)cc3)ccc12`, for which the inhibition was 15.8%.

Consider `COCCNC(=O)c1onc(CSc2ccc(C(C)C)cc2)c1C(=O)O`, for which the inhibition is -18.6%.

For `O=C1C2C3CCC(C3)C2C(=O)N1c1ccc(OS(=O)(=O)c2ccccc2)cc1` (stereo not given), the inhibition was -1.92%.

Regarding `CCOC(=O)c1nn(-c2ccc(Cl)cc2)c2nc(CC)c(C#N)c(=O)n12`, the inhibition was 1.58%.

As to `COCC(=O)OC/C(O)=C(\C#N)c1nc2ccccc2[nH]1`, the inhibition was 43.4%.

As to `N#C/C(=C(/O)COC(=O)CSc1ccc(Cl)cc1)c1nc2ccccc2[nH]1`, the inhibition is 76.2%.

In the case of `CC(C)C(=O)OC/C(O)=C(\C#N)c1nc2ccccc2[nH]1`, the inhibition is -0.61%.

Consider `Cc1cc(C)cc(OCC(=O)OC/C(O)=C(\C#N)c2nc3ccccc3[nH]2)c1`, for which the inhibition is 13%.

Take `Cc1cc(Br)ccc1SCC(=O)OC/C(O)=C(\C#N)c1nc2ccccc2[nH]1`: the inhibition is 77.9%.

Take `Cc1cccc(C)c1OCC(=O)OC/C(O)=C(\C#N)c1nc2ccccc2[nH]1`: the inhibition was 3.83%.

Regarding `Cc1ccccc1NC(=O)Cc1nnc(SCc2ccc(Cl)c(Cl)c2)n1C`, the inhibition was -3.35%.

Turning to `COc1cccc(C(=O)NNC(=S)NC2CCCCC2)c1`, the inhibition is 4.93%.

In the case of `CCCn1c(SCC(=O)Nc2ccccc2C(=O)OC)nc2c1c(=O)n(C)c(=O)n2C`, the inhibition was 0.72%.

On to `O=C(CCl)NCc1c(Cl)cccc1-n1cccc1`, for which the inhibition was -3.53%.

In the case of `COCCOC(=O)c1c(NC(=O)CN2c3ccccc3CC2C)sc(C(N)=O)c1C` (stereo not given), the inhibition was 6.79%.

With `O=C(COC(=O)c1cccc(Cl)c1Cl)NCCN1C(=O)CSC1=O`, the inhibition was -1.16%.

Turning to `O=S(=O)(c1cc(Cl)ccc1Br)N1CCCCC1`, the inhibition was 3.97%.

For the compound `CCOC(=O)N1CCC(Nc2nc3ccccc3n3cnnc23)CC1`, the inhibition was 4.5%.

For `Cc1ccc(-c2csc(NC(=O)C[n+]3cc(-c4ccccc4)n4c3CCC4)n2)cc1`, the inhibition is 75.7%.

Turning to `Cc1ccc(NC(=O)C[n+]2cc(-c3ccc(C)cc3)n3c2CCC3)cc1`, the inhibition is 0.55%.

As for `O=C(C[n+]1cc(-c2ccccc2)n2c1CCC2)Nc1nc(-c2ccccc2)cs1`, the inhibition was 77.8%.

For the compound `Cc1ccc(-c2c[n+](CC(=O)Nc3c(C)cccc3C)c3n2CCC3)cc1`, the inhibition was -1.5%.
